According to PubChem BioAssay AID1159580 (chemical genetic matrix, 2015):
Hit rate of the full screen: of about 5,500 compounds, about 2,000 (36%) were called active. Roughly 18% stayed inconclusive and do not appear here. No stated cut-off is given here; in the data, active means normalized growth mostly below about 0.91 (no sharp cut-off); inconclusive means no clear call, values can overlap the other calls; inactive means mostly above about 0.92. Some of the results follow.

Assay: chemical genetic growth profiling, strain panel (AID 1159580);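 further: tested at 20 µM; growth read once vehicle control cultures reached saturation at 30 °C; 1 = growth at the plate median or of vehicle wells; lower values mean less growth of the strain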
Details: S. cerevisiae deletion strains, growth OD

Measured: normalized growth

CC(C)(CO)Cc1cc(C(C)(C)C)c(O)c(C(C)(C)C)c1
inactive: locus YAL013W, strain DEP1, active compounds read low 0.972 | locus YAL040C, strain CLN3, active compounds read low 0.927 | locus YCL061C, strain MRC1 (second series), active compounds read low 0.975 | locus YDR363W, strain ESC2, active compounds read low 1.02 | locus YER002W, strain NOP16, active compounds read low 0.968 | locus YGR078C, strain PAC10, active compounds read low 0.978 | locus YGR229C, strain SMI1, active compounds read low 0.898 | locus YNL175C, strain NOP13, active compounds read low 0.954 | locus YNL197C, strain WHI3, active compounds read low 0.959 | locus YNL224C, strain SQS1, active compounds read low 0.962 | locus YNL322C, strain KRE1, active compounds read low 0.975 | locus YOR083W, strain WHI5 (second series), active compounds read low 0.951
